# Results as given in PubChem BioAssay AID651828 (ICCB-Longwood Screening Facility, Harvard Medical School, 2012).
# “And” between values parts separate entries of the source, which are not always exact repeats. Equal entries are not always repeated. Among all 20,000 compounds or so, about 25 (0.1%) were called active. Shown is part of a subset that was picked to be rich in actives. A number with no mark means an inactive call. Cut-off read from the data, not from the text of the source: active = % bound below about 75%; inactive = the rest.
# Molecular target: Nucleoprotein (Rift valley fever virus (strain ZH-548 M12)) (UniProt P21700)
# Assay: inhibitors of RVFV nucleoprotein–RNA binding, primary screen, biochemical, fluorescence polarization (AID 651828)
# Settings: RVFV N-RNA binding, active compounds read low, concentration not given here
# Chain of Nucleoprotein (Rift valley fever virus (strain ZH-548 M12)) (P21700 whole entry, looked up): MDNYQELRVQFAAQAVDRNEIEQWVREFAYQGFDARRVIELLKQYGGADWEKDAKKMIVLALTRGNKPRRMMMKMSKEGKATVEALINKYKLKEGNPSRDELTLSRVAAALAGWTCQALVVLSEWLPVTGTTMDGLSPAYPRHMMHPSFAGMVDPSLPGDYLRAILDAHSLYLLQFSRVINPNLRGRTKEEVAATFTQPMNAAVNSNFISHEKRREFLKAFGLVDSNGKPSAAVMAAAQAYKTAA
row,SMILES,% bound
1,Cc1cc(NN)nc(-c2ccccc2O)n1,91.2%
2,CCCNC(=O)c1c(N)n(-c2ccccc2)c2nc3ccccc3nc12,95.9%
3,C/C(=N\N1CCN(C)CC1)C1=C(O)c2ccccc2C1=O,97.6%
4,COc1ccc(-c2nc3c(c(=O)c4ccccc4n3C)c(=O)n2Cc2ccco2)cc1,95.8%
5,C[C@H](N[C@@H](CCc1ccccc1)C(=O)O)C(=O)N1Cc2ccccc2C[C@H]1C(=O)O,100%
6,O=C(CS(=O)(=O)c1ccccc1)Nc1ccccc1O,95.9%
7,c1ccc2c(c1)CC(Nc1ccc3cn[nH]c3c1)C2,84.9%
8,CS(=O)(=O)NCC(c1cccs1)N1CCc2ccccc21 (centres undefined),95.9%
9,COc1ccc(N2CC(NC(=O)NCC3CCCO3)CC2=O)cc1OC (centres undefined),110%
10,CCC(=O)NC1(C(F)(F)F)C(=O)NC(C)=C1C(=O)OC (centres undefined),97%
11,COc1ccc(N2CCN(C(C)=C3C(=O)c4ccccc4C3=O)CC2)cc1,96.4%
12,CC(C)=N/N=C1/NC(=O)C(CC(=O)Nc2cccc3ccccc23)S1 (centres undefined),96.1%
13,CCCCOc1ccc(C(C)(C#N)CC#N)cc1 (centres undefined),102%
14,CNS(=O)(=O)c1ccc(NC(=O)C2CC3C=CC2C3)cc1 (centres undefined),99.1%
15,O=C(NCCc1ccccc1)Nc1ccccc1,108%
16,O=c1[nH][nH]c(=O)n1/N=C/C=C\c1ccccc1,101%
17,CS(=O)(=O)N1CCN(C(=O)CSc2ccccc2)CC1,80.6%
18,O=S(=O)(NCCN1CCOCC1)c1ccc(I)cc1,94.4%
19,Cc1nc(N)sc1-c1ccnc(Nc2cccc([N+](=O)[O-])c2)n1,104%
20,CC1CCN(CC(=O)Nc2nccs2)CC1,91.9%
21,COc1ccc(CCNC(N)=O)cc1OC,94.3%
22,CCOC(=O)N1CCN(C(=O)CN(c2ccccc2)S(=O)(=O)c2ccc(F)cc2)CC1,93.7%
23,Cc1ccc2occ(CN3CCSCC3)c(=O)c2c1,100%
24,CCN(CC)C(=O)N1CC(C)CC(C)C1 (centres undefined),95.2%
25,CC1(C)C(=O)C2(C(=O)Nc3cccc(C(F)(F)F)c3)CCC1C2 (centres undefined),98.6%
26,COc1ccc(C(=O)NCCc2cc3c(OC)ccc(OC)c3[nH]c2=O)cc1,97.1%
27,CC(C)CN1C(=O)C=CC1=O,86.4%

row,SMILES,% bound
1,O=C(Nc1cccc(Nc2nccc(Nc3cccc(C(F)(F)F)c3)n2)c1)C1CC1,112% and 103%
2,O=C(Nc1ccc2c(c1)OCC1CCCN21)C1=Cc2ccccc2OC1 (centres undefined),96.2%
3,COc1ccc2oc(=O)c(S(=O)(=O)c3ccccc3)cc2c1,85%
4,CCC1CCC(N(CC)CCN(C)C)CC1 (centres undefined),112%
5,COc1ccc(CCC(=O)NCC#N)cc1,86.2%
6,O=C(O)CN1C(=O)/C(=C2/OC(=O)c3ccccc32)SC1=S,95.4%
7,O=S1(=O)CC(S(=O)(=O)c2ccccc2)c2ccccc21 (centres undefined),92.2%
8,O=C(OCCO)c1cc(Cl)c(C(=O)OCCO)cc1Cl,104%
9,O=C(CCN1C(=O)c2ccccc2C1=O)Oc1c(-c2ccco2)oc2ccccc2c1=O,95%
10,O=C(OCCN1C(=O)c2ccccc2C1=O)Oc1ccccc1,93.9%
11,CC(C)Sc1nnc(NC(=O)C(C)(C)C)s1,96.3%
12,Nc1nc2nc(-c3ccccc3)cc(-c3ccccc3)n2n1,92%
13,CC(c1ccccc1)n1c(SCc2nc(-c3ccc(C(C)(C)C)cc3)no2)n[nH]c1=O (centres undefined),95.1%
14,O=C(Nc1ccc(C(=O)N2CCCc3ccccc32)cc1)c1ccco1,95.2%
15,NC(=O)c1cccc(NC(=O)C(F)(F)F)c1,108%
16,O=C1c2ccccc2C(=O)N1CCc1nn[nH]n1,93.6%
17,CCOc1ccc(NC(=O)CSc2nc(=O)n(CCCN3CCOCC3)c3c2CCCC3)cc1,105%
18,CC(=O)Oc1ccc(S(=NS(=O)(=O)c2ccccc2)c2ccc(OC(C)=O)cc2)cc1,94.2%
19,CCOc1ccc(C(=O)Nc2cccc(-c3ccc4nncn4n3)c2)cc1,107%
20,COc1ccc(C(=O)c2cnc3ccccn23)cc1Cl,96.7%
21,CS(=O)(=O)NCCS(=O)(=O)N1CCN(c2ccccc2)CC1,97.1%
22,Nc1nonc1C(=NCc1ccccc1)NO,96.3%
23,CC(C)CC(=O)Nc1ccncc1,86%
24,CC1(C)C/C(=N/O)c2ccoc2C1,97.9%
25,CCC(=O)Nc1ccc(C(=O)n2nnc3ccccc32)cc1,94.2%
26,O=C(CC1SC(=NC2CC3C=CC2C3)NC1=O)Nc1ccc(Cl)cc1 (centres undefined),89.9%
27,CCSc1nc(=O)[nH]c2c1CCC2,92.2%
